The record followed here is PubChem BioAssay (NCI).

The panel holds about 83,000 compounds, 20% with a hit somewhere; the sample as a whole holds those more often.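 Growth was measured after 48 h exposure to one concentration of compound in 96-well plates. Values under 10 count as active.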 Calls of active or inactive are those of the source.

In the test the test system is HL-60(TB) leukemia. In words: NCI-60 one-dose screen, 48 h (100 = growth as untreated, 0 = no growth, -100 = all killed). To be noted: 10 µM unless noted.
Take `C[C@H](Nc1nc(NCCc2ccccc2)nc2ccccc12)c1ccccc1`: the growth was -48.2% (active).

Consider `O=C1NC(=O)c2c1c1c3cc(Br)ccc3[nH]c1c1oc3ccc(F)cc3c21`, for which the growth is 44.6% (inactive).

Turning to `O=C1CCC(N2C(=O)c3cccc(NCCOCCOCCOCCC(=O)NCCCC(=O)NC(c4ccc5c(c4)OCO5)c4cc(Cl)c5cccnc5c4O)c3C2=O)C(=O)C1` (configuration not stated), the growth is -14.1% (active). As for `COc1ccc2c(c1)C(Sc1ccc(Br)cc1)c1c(nc(N)c(C#N)c1N)O2` (configuration not stated), the growth is 78% (inactive). Next, `COc1ccc2[nH]cc(-c3nnc(N)nc3-c3cn(C)c4ncc(Br)cc34)c2c1`: 35% (inactive); `CCOc1ccccc1[C@H]1C(C(=O)c2ccc(Cl)cc2)C2(N[C@@H]1c1ccccc1)C(=O)Nc1ccc(Br)cc12` (some centres not stated): -18.4% (active). For `COc1ccc(NC(=O)Nc2ccc(OCC(=O)N=Nc3c(O)[nH]c4ccc([N+](=O)[O-])cc34)cc2)cc1`, the growth is 99% (inactive). Regarding `COc1ccc(N=Nc2c(N)nn3c(N)c(C#N)c(-c4ccc(F)cc4)nc23)cc1`, the growth was 74% (inactive). With `COc1cc(C=O)ccc1OC(=O)c1cc(-c2ccc(C)cc2)n(-c2ccc(S(C)(=O)=O)cc2)n1` the figure was 83.4% (inactive); with `COc1ccc(-c2cc(C(=O)Oc3ccc(C=O)cc3OC)nn2-c2ccc(S(C)(=O)=O)cc2)cc1`, 86.5% (inactive). In the case of `COCOc1ccc2c(=O)c(C)c(C(=O)N[C@@H](Cc3ccccc3)C(O)C(=O)NCCc3ccc(OC)cc3)oc2c1` (some centres not stated), the growth was 102% (inactive). Take `CCCSc1nnc(-c2sc3nc4ccccc4n3c2C)o1`: the growth was 94% (inactive).
